Results as given in the supplement of paper PMC10849652.
Of roughly 7,900 targets only a part is listed; those with a hit were picked by preference. About 0.6% of all pairs of compound and target were hits.

Assays:
Experiment in all cases: log2 fold change, soluble protein after heating vs DMSO (PISA); higher = thermal stabilisation; K562 cells, 10 uM, 30 min; active = over 0.2 and 3.5 SD of the protein, either way, in both replicates (recomputed)
IRAK-1-4 Inhibitor I = compound: C1COCCN1CCN2C3=CC=CC=C3N=C2NC(=O)C4=CC(=CC=C4)[N+](=O)[O-] [IRAK-1-4 Inhibitor I]
Summary of the method: (§1)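 K562 cells at 2×10^6 cells/mL were treated for 30 min with 10 μM compound, and aliquots were heated for 3 min over 48°C-58°C before pooling. Extraction used PBS with 0.5% NP-40 at 4°C, and soluble protein was the supernatant after 21,000xg for 90 min, measured by TMTpro 16plex LC-MS/MS with channel sums equalised. Thermal stability values, relative to control samples and from duplicates, are log2 fold changes.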

ibrutinib = compound: C=CC(=O)N1CCC[C@@H](n2nc(-c3ccc(Oc4ccccc4)cc3)c3c(N)ncnc32)C1 [ibrutinib]
Summary of the method: as §1

[1] = compound: CC(=O)c1cnc2ccc(-c3cc(Cl)c(O)c(Cl)c3)nc2c1N[C@H]1CC[C@H](CN(C)C)CC1
Summary of the method: as §1

ralimetinib = compound: CC(C)(C)Cn1c(N)nc2ccc(-c3[nH]c(C(C)(C)C)nc3-c3ccc(F)cc3)nc21 [ralimetinib]
Summary of the method: as §1

[2] = compound: CC(C)(O)CC(=O)NCCn1ccc2ncnc(Nc3ccc(Oc4cccc(C(F)(F)F)c4)c(Cl)c3)c21
Summary of the method: as §1

[3] = compound: CC(C)C1=C2N=C(C=C(N2N=C1)NCC3=CC=CC=C3)NCCCCCCN
Summary of the method: as §1

[4] = compound: CC(C)C[C@@H](C=O)NC(=O)[C@H](CC(C)C)NC(=O)[C@H](CC(C)C)NC(=O)OCc1ccccc1
Summary of the method: as §1

pinometostat = compound: CC(C)N(C[C@H]1O[C@@H](n2cnc3c(N)ncnc32)[C@H](O)[C@@H]1O)[C@H]1C[C@@H](CCc2nc3cc(C(C)(C)C)ccc3[nH]2)C1 [pinometostat]
Summary of the method: as §1

[5] = compound: CC1=C(C(CC(=O)N1)C2=CC=C(C=C2)C(F)(F)F)C(=O)NC3=C(C=C4C(=C3)C=NN4)F
Summary of the method: as §1

[6] = compound: CC1=C(C2=C(C=C1)C(=O)C3=CC=CC=C3N2CCCN)C
Summary of the method: as §1

Measured: log2 fold change

PRKCD (UniProt Q05655)
Sequence of UniProt Q05655 (Q05655 whole entry, looked up): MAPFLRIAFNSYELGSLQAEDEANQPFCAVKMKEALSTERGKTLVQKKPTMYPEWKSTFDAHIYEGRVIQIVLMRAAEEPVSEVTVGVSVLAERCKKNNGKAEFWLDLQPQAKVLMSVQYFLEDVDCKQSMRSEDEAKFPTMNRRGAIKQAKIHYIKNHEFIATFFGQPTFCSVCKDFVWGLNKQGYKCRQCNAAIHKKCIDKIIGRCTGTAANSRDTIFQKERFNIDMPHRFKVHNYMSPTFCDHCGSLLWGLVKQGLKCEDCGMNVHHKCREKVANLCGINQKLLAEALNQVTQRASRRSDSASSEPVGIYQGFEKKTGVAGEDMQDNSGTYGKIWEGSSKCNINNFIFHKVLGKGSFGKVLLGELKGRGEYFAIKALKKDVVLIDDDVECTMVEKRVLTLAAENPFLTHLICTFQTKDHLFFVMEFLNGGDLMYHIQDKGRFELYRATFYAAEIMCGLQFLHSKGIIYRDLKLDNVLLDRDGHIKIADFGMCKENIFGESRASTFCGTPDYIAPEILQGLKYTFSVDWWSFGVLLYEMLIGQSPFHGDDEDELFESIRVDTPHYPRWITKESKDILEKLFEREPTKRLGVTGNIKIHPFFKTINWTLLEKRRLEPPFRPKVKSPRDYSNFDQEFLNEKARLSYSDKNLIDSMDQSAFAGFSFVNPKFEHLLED
inactive: IRAK-1-4 Inhibitor I 0.043 | ibrutinib -0.027 | ralimetinib -0.041 | [2] -0.013 | [3] -0.004 | [4] 0.022 | pinometostat 0.017 | [5] -0.024 | [6] 0
active: [1] -0.685

POMK (UniProt Q9H5K3)
inactive: IRAK-1-4 Inhibitor I 0.046 | ibrutinib -0.036 | [1] -0.042 | ralimetinib 0.032 | [2] -0.024 | [3] -0.23 | [4] 0.027 | pinometostat 0.094 | [5] -0.009 | [6] 0.042

PPP1CA (UniProt P62136)
inactive: IRAK-1-4 Inhibitor I 0.041 | ibrutinib -0.02 | [1] -0.018 | ralimetinib -0.012 | [2] 0.007 | [3] 0.015 | [4] 0.009 | pinometostat -0.071 | [5] -0.013 | [6] -0.007

PBK (UniProt Q96KB5)
inactive: IRAK-1-4 Inhibitor I -0.142 | ibrutinib -0.059 | [1] 0 | ralimetinib 0.111 | [2] -0.144 | [3] -0.286 | [4] 0.06 | pinometostat 0.071 | [5] -0.011 | [6] -0.08

PLBD2 (UniProt Q8NHP8)
inactive: IRAK-1-4 Inhibitor I 0.04 | ibrutinib 0.009 | [1] 0.003 | ralimetinib -0.071 | [2] -0.01 | [3] -0.106 | [4] 0.025 | pinometostat 0.001 | [5] -0.018 | [6] -0.023

PUF60 (UniProt Q9UHX1)
active: [1] -0.352 | [3] -0.235
inactive: IRAK-1-4 Inhibitor I -0.11 | ibrutinib -0.018 | ralimetinib 0.049 | [2] -0.016 | [4] -0.003 | pinometostat -0.016 | [5] 0.001 | [6] 0.016

PLBD1 (UniProt Q6P4A8)
inactive: IRAK-1-4 Inhibitor I 0.033 | ibrutinib -0.002 | [1] 0.025 | ralimetinib -0.077 | [2] 0.036 | [3] -0.012 | [4] -0.015 | pinometostat 0.057 | [5] -0.019 | [6] 0.02

PRKACA (UniProt P17612)
inactive: IRAK-1-4 Inhibitor I 0.023 | ibrutinib -0.011 | [1] -0.038 | ralimetinib -0.01 | [2] 0.01 | [3] 0.008 | [4] 0.005 | pinometostat -0.06 | [5] -0.07 | [6] -0.034

PITRM1 isoform 2 (UniProt Q5JRX3)
Sequence of UniProt Q5JRX3 (Q5JRX3 whole entry, looked up): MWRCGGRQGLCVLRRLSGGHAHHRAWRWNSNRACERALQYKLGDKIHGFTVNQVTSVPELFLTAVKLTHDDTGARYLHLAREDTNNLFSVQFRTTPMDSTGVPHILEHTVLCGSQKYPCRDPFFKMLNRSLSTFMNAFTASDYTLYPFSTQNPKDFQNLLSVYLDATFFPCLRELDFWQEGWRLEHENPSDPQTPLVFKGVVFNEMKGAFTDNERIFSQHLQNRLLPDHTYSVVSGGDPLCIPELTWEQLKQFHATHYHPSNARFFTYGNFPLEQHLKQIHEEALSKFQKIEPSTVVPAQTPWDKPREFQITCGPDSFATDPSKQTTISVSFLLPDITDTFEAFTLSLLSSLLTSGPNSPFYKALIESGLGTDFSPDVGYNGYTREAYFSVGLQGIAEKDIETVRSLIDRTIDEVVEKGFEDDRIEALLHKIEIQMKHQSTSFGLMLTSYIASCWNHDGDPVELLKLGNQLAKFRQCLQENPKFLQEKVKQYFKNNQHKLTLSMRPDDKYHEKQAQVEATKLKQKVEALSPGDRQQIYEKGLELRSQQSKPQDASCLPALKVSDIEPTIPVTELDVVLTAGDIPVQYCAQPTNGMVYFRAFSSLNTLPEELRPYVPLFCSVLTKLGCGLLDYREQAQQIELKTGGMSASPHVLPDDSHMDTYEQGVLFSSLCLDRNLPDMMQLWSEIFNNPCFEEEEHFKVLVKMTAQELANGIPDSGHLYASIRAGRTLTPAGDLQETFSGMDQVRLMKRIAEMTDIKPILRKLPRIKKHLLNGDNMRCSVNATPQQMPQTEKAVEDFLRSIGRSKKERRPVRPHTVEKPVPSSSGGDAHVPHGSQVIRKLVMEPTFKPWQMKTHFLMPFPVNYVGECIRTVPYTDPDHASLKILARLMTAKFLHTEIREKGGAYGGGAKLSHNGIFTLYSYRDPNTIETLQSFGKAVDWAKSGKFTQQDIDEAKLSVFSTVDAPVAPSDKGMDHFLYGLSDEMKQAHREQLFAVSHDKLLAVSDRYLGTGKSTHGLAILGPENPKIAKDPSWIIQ
active: ralimetinib 0.239
inactive: IRAK-1-4 Inhibitor I 0.045 | ibrutinib -0.045 | [1] -0.046 | [2] -0.173 | [3] -0.026 | [4] 0.062 | pinometostat -0.042 | [5] -0.013 | [6] 0.006

PUM1 isoform 3 (UniProt Q14671)
Sequence of UniProt Q14671 (Q14671 whole entry, looked up): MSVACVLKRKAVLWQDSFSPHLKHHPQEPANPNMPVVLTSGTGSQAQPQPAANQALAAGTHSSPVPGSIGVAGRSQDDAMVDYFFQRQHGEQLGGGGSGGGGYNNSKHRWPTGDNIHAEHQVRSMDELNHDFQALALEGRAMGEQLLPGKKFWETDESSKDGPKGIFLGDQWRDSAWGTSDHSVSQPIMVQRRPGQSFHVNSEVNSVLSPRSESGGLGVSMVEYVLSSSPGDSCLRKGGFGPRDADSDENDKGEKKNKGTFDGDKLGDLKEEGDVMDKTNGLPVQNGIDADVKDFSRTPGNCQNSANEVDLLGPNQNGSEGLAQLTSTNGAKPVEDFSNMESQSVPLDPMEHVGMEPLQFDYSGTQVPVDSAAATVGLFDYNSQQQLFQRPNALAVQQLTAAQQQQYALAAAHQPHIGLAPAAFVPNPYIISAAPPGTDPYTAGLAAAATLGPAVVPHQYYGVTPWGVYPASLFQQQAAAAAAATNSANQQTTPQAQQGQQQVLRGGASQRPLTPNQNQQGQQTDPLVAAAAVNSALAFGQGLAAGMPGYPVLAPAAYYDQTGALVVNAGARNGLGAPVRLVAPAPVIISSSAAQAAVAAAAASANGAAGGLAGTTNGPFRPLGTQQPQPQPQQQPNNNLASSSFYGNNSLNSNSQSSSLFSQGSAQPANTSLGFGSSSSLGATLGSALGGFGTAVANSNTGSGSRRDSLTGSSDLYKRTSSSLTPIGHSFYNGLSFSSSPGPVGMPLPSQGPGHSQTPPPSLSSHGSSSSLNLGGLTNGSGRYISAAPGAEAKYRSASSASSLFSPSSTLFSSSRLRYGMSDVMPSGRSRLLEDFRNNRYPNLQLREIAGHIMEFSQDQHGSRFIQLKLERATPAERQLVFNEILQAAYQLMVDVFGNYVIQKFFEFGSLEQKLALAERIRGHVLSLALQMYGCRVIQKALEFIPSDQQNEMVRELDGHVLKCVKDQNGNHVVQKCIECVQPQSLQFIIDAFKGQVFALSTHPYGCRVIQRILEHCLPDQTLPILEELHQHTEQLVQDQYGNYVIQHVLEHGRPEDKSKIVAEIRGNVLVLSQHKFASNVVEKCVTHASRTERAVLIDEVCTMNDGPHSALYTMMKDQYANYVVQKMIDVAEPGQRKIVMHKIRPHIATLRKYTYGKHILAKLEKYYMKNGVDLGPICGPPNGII
inactive: IRAK-1-4 Inhibitor I 0.004 | ibrutinib 0.02 | [1] -0.097 | ralimetinib 0.013 | [2] -0.022 | [3] -0.059 | [4] 0.02 | pinometostat 0.023 | [5] 0.006 | [6] 0.063

PRKAA1 isoform 2 (UniProt Q13131)
inactive: IRAK-1-4 Inhibitor I 0.046 | ibrutinib -0.006 | ralimetinib -0.003 | [2] -0.009 | [3] -0.025 | [4] -0.014 | pinometostat -0.014 | [5] 0.022 | [6] 0.019
active: [1] -0.343

PPP1R35 (UniProt Q8TAP8)
Sequence of UniProt Q8TAP8 (Q8TAP8 whole entry, looked up): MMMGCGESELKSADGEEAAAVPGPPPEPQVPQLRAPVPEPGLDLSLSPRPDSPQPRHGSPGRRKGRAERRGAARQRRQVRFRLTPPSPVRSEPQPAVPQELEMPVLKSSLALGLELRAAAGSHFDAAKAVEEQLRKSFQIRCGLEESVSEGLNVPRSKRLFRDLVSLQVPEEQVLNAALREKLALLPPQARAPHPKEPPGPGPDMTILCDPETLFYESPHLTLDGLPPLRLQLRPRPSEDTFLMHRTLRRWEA
inactive: IRAK-1-4 Inhibitor I -0.055 | ibrutinib -0.057 | [1] -0.069 | ralimetinib -0.007 | [2] -0.026 | [3] -0.049 | [4] 0.036 | pinometostat -0.021 | [5] 0.049 | [6] -0.049

PRKD2 isoform 3 (UniProt Q9BZL6)
Sequence of UniProt Q9BZL6 (Q9BZL6 whole entry, looked up): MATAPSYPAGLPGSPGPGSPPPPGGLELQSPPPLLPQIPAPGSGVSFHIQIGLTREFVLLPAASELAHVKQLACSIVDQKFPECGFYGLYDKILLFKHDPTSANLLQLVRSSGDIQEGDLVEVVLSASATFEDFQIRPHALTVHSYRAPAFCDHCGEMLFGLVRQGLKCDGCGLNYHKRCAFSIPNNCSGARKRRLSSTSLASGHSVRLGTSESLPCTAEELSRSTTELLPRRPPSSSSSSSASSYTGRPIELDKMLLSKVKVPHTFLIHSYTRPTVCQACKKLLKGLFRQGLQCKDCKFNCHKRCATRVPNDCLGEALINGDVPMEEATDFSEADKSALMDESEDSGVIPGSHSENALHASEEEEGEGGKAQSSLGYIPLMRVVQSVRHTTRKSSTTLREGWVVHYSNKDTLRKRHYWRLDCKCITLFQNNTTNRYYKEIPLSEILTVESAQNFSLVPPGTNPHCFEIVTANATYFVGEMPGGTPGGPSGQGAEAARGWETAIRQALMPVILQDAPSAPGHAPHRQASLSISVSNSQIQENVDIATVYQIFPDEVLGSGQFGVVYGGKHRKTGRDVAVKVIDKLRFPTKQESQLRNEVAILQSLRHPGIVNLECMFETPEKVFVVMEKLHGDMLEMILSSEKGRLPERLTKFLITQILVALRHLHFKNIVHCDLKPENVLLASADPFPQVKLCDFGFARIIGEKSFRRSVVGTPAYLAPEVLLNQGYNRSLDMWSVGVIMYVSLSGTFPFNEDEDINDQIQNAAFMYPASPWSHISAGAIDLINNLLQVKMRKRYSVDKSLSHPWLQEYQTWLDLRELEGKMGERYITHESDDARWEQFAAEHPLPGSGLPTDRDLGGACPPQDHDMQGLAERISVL
inactive: IRAK-1-4 Inhibitor I -0.046 | ibrutinib -0.057 | ralimetinib 0.089 | [2] -0.302 | [3] -0.216 | [4] 0.074 | pinometostat 0.056 | [5] 0.192 | [6] -0.087
active: [1] -1.03

PRMT7 (UniProt Q9NVM4)
active: [3] -0.329
inactive: IRAK-1-4 Inhibitor I 0.044 | ibrutinib -0.061 | [1] -0.004 | ralimetinib -0.005 | [2] 0.048 | [4] -0.033 | pinometostat 0.074 | [5] -0.022 | [6] -0.065

PLIN2 (UniProt Q99541)
active: [3] -1.11
inactive: IRAK-1-4 Inhibitor I 0.058 | ibrutinib 0.055 | [1] 0.005 | ralimetinib -0.065 | [2] -0.083 | [4] -0.014 | pinometostat 0.007 | [5] -0.031 | [6] -0.022

PDCD6IP (UniProt Q8WUM4)
inactive: IRAK-1-4 Inhibitor I -0.156 | ibrutinib -0.11 | [1] -0.039 | ralimetinib 0.046 | [2] -0.198 | [3] -0.327 | [4] 0.019 | pinometostat 0.084 | [5] 0.015 | [6] 0.044

POLR2I (UniProt P36954)
active: [1] 0.425
inactive: IRAK-1-4 Inhibitor I 0.045 | ibrutinib 0.136 | ralimetinib -0.079 | [2] 0.035 | [3] 0.389 | [4] 0.03 | pinometostat -0.024 | [5] 0 | [6] 0.324

PBX2 (UniProt P40425)
inactive: IRAK-1-4 Inhibitor I -0.078 | ibrutinib 0.023 | [1] -0.122 | ralimetinib 0.04 | [2] -0.145 | [3] -0.184 | [4] 0.078 | pinometostat -0.058 | [5] 0.131 | [6] -0.005

POLA2 (UniProt Q14181)
active: [3] -0.258
inactive: IRAK-1-4 Inhibitor I 0.015 | ibrutinib -0.038 | [1] -0.073 | ralimetinib -0.028 | [2] -0.083 | [4] 0.011 | pinometostat 0.041 | [5] 0 | [6] -0.021

PSMC1 (UniProt P62191)
active: [4] -0.212
inactive: IRAK-1-4 Inhibitor I -0.053 | ibrutinib -0.024 | [1] 0.056 | ralimetinib 0.018 | [2] 0.002 | [3] 0.04 | pinometostat 0.032 | [5] 0.031 | [6] -0.007

POLR2E (UniProt P19388)
inactive: IRAK-1-4 Inhibitor I -0.106 | ibrutinib -0.012 | [1] 0.218 | ralimetinib -0.041 | [2] -0.061 | [3] 0.081 | [4] 0.065 | pinometostat 0.108 | [5] -0.055 | [6] -0.014

PFDN1 (UniProt O60925)
Sequence of UniProt O60925 (O60925 whole entry, looked up): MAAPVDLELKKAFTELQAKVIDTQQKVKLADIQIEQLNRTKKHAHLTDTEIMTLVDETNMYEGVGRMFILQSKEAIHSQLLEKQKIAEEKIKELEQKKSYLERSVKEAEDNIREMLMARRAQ
inactive: IRAK-1-4 Inhibitor I -0.187 | ibrutinib -0.119 | [1] -0.002 | ralimetinib -0.141 | [2] -0.031 | [3] 0.062 | [4] -0.13 | pinometostat -0.175 | [5] -0.021 | [6] 0.254

PHAX (UniProt Q9H814)
Sequence of UniProt Q9H814 (Q9H814 whole entry, looked up): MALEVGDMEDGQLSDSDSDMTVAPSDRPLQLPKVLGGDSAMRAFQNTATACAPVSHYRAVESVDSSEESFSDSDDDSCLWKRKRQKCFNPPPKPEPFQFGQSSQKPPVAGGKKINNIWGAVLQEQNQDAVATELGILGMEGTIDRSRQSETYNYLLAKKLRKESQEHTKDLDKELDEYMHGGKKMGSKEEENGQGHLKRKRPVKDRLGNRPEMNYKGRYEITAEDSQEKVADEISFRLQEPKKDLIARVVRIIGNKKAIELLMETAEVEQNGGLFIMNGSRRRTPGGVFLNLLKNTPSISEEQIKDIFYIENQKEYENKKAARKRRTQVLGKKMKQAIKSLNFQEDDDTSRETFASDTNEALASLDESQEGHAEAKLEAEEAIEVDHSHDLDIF
active: [6] -0.253
inactive: IRAK-1-4 Inhibitor I 0.015 | ibrutinib 0.027 | [1] -0.041 | ralimetinib 0.002 | [2] 0.024 | [3] -0.16 | [4] 0.019 | pinometostat 0.016 | [5] 0.071

PXK (UniProt Q7Z7A4)
inactive: IRAK-1-4 Inhibitor I 0.032 | ibrutinib 0.042 | [1] -0.012 | ralimetinib 0.1 | [2] -0.023 | [3] -0.201 | [4] 0.037 | pinometostat 0.012 | [5] -0.024 | [6] 0.057

PIK3C3 (UniProt Q8NEB9)
inactive: IRAK-1-4 Inhibitor I -0.012 | ibrutinib -0.005 | [1] 0.058 | ralimetinib 0.082 | [2] 0.002 | [3] -0.003 | [4] 0.035 | pinometostat 0.14 | [5] -0.021 | [6] 0.013

PRPF3 (UniProt O43395)
inactive: IRAK-1-4 Inhibitor I -0.018 | ibrutinib -0.038 | [1] -0.179 | ralimetinib -0.008 | [2] -0.055 | [3] -0.205 | [4] -0.001 | pinometostat 0 | [5] 0 | [6] -0.2

PTRH2 (UniProt Q9Y3E5)
Sequence of UniProt Q9Y3E5 (Q9Y3E5 whole entry, looked up): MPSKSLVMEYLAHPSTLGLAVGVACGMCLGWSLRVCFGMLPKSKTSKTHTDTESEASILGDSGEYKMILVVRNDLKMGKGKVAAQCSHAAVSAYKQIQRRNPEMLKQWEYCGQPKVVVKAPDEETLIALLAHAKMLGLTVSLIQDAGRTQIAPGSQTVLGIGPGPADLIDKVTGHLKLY
inactive: IRAK-1-4 Inhibitor I 0.059 | ibrutinib 0.031 | [1] 0.075 | ralimetinib 0.085 | [2] -0.065 | [3] 0.062 | [4] -0.081 | pinometostat -0.033 | [5] -0.008 | [6] 0.017

PRMT8 (UniProt Q9NR22)
inactive: IRAK-1-4 Inhibitor I 0.045 | ibrutinib -0.004 | [1] -0.012 | ralimetinib 0.098 | [2] -0.014 | [3] 0.001 | [4] -0.073 | pinometostat 0.026 | [5] -0.027 | [6] 0.101

POLD3 (UniProt Q15054)
active: [3] -0.357
inactive: IRAK-1-4 Inhibitor I -0.013 | ibrutinib -0.01 | [1] -0.043 | ralimetinib -0.001 | [2] -0.114 | [4] -0.117 | pinometostat -0.016 | [5] -0.091 | [6] 0.013

PSMB6 (UniProt P28072)
Sequence of UniProt P28072 (P28072 whole entry, looked up): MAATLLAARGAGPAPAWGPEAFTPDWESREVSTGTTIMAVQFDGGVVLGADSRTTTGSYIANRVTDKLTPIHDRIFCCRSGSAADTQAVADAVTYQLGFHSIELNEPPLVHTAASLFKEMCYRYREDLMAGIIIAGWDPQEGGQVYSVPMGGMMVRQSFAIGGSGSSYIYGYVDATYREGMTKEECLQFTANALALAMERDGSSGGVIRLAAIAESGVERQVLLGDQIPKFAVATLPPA
active: [4] 0.4
inactive: IRAK-1-4 Inhibitor I -0.007 | ibrutinib -0.025 | [1] 0.049 | ralimetinib -0.045 | [2] 0.045 | [3] 0.129 | pinometostat -0.053 | [5] 0.046 | [6] 0
